Compound activity as filed in PubChem.
This is a sample that favours compounds with a hit; in the whole collection about 13% have one here.
Pf growth 48h: P. falciparum growth inhibition at 48 hours (one generation); P. falciparum luciferase growth in erythrocytes, 48 h; Potency, µM (titrated, usually from 28.7 µM), inactives show top-dose activity change, negative = inhibition, actives largely listed as inhibitors; AID 504832; actives 5.9% (n = 310,000); also: potency is read from the fitted curve at half-maximal effect
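Cell-based growth assay: transgenic P. falciparum expressing firefly luciferase, cultured in red cells within RPMI 1640 containing 0.5% w/v Albumax, 24 mM bicarbonate and gentamycin. A drop in luciferase activity indicates inhibition.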
HCV inh: inhibitors of hepatitis C virus infection; Huh7.5.1 HCVcc-Cre infection, luciferase reporter, 44 h; Potency, µM (highest dose often 41.8 µM), without a hit: at the top dose activity change, negative = inhibition, actives largely listed as inhibitors; actives 3.4% (n = 340,000); also: potency is read from the fitted curve at half-maximal effect
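Antiviral activity was scored by luciferase reporter output from cells infected with HCVcc-Cre (~0.5 moi) in presence of compound, 44 h infection period, cells seeded 1,000/well 4 h prior.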
Pf growth 96h: P. falciparum growth inhibition at 96 hour, primary screen for plastid delayed-death inhibitors. AID 504834. Potency, µM (series often up to 28.7 µM), without a hit: at the highest dose activity change, negative = inhibition, most hits filed as inhibitors. P. falciparum luciferase reporter growth, 96 h. actives 6.9% (n = 320,000); also: potency is read from the fitted curve at half-maximal effect
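Readout is luminescence from an integrated firefly luciferase in P. falciparum. Red cells, 2% hematocrit and 0.05% parasitemia final, were cultured with compound through two parasite generations (96 hours) at 37 C, 5% CO2.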
HCMV antiviral: inhibitors of human cytomegalovirus | HFF cells, HCMV-luciferase reporter, 72 h; stronger effect = lower value | activity change, negative = inhibition, % at 57.5 µM | actives 4.5% (n = 410,000) | AID 1259415; in the data active = activity change below about -60%; inconclusive = no clear call, values can overlap the other calls; inactive = above about -39%
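After 16 h attachment at 37C, HFF cells received test compound and HCMV-luciferase (1 PFU/cell); reporter luminescence read 72 h later, data normalized against buffer-only and known inhibitor Salinomycin.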
* hit, by the source's call; ! = repeats disagree; [ ] = another dose, or the depositor's remark. Unless noted, calls follow the shape of the dose curve; as a rule, active = well fitted inhibition curve with a large enough effect; inconclusive = small, poorly fitted or top-dose-only effect, or another doubt; inactive = no such curve, though single readings can be large or run the other way. % is scaled to controls: 0 for no effect and ±100 for the full control effect.

How did c1ccc(NC(c2ccccc2)c2ccncc2)cc1 (stereo unspecified) do in these assays?
Pf growth 48h: 9.3µM*; HCV inh: 14%; Pf growth 96h: 80%; HCMV antiviral: -2

Results for CCn1c(=O)c2cc(C(=O)NCc3cccs3)sc2c2ccccc21 ?
Pf growth 48h: 57%; HCV inh: -21%; Pf growth 96h: 2.3µM*; HCMV antiviral: -1

What do the screens show for `CCN(CC)CCCN1C(=O)C(=O)/C(=C(/O)c2ccc(C)cc2)C1c1ccccn1` (stereo unspecified)?
Pf growth 48h: 6%; HCV inh: 3%; Pf growth 96h: 3.3µM*; HCMV antiviral: 34

What do the screens show for `CC(C(=O)Nc1cc([N+](=O)[O-])ccc1Cl)N1CCN(c2ccccc2O)CC1` (stereo unspecified)?
Pf growth 48h: 6.6µM*; HCV inh: inconclusive; Pf growth 96h: inconclusive; HCMV antiviral: 51

Results for Cc1ccc(C(=O)N/C(=C\c2ccc(-c3cc(Cl)ccc3Cl)o2)C(=O)NCc2cccnc2)cc1 ?
Pf growth 48h: 25%; HCV inh: 10µM*; Pf growth 96h: inconclusive; HCMV antiviral: -4

What do the screens show for `CCOC(=O)[C@H](CCc1ccccc1)N[C@H]1CCc2ccccc2N(CC(=O)O)C1=O`?
HCV inh: 11%; HCMV antiviral: inconclusive

Results for Cc1cccc(N2C(=O)C(Oc3ccc(Cl)cc3Cl)C2C(=O)O)c1C (stereo unspecified) ?
Pf growth 48h: 9%; HCV inh: 32%; Pf growth 96h: 10µM*; HCMV antiviral: -10

How did CC(C)c1[nH]nc2c1C(c1ccccc1)NC2=O (stereo unspecified) do in these assays?
HCMV antiviral: 11

How did C[C@@H]1C[C@H]2[C@@H]3CCC4=CC(=O)C=C[C@]4(C)[C@@]3(F)[C@@H](O)C[C@]2(C)[C@H]1C(=O)CO do in these assays?
Pf growth 48h: inconclusive; HCV inh: 5%[8.37 µM]; Pf growth 96h: 9.3µM*; HCMV antiviral: 83

Results for CCN(CC)CCNC(=O)c1ccc(NC(=O)COc2ccc3c(c2)CCC3)cc1 ?
Pf growth 48h: inconclusive; HCV inh: inconclusive; Pf growth 96h: 15µM*; HCMV antiviral: 7

How did C[C@@H]1CN([C@@H](C)CO)C(=O)CCCn2cc(nn2)CO[C@H]1CN(C)C(=O)c1ccncc1 do in these assays?
HCMV antiviral: -5

Results for COc1ccc(NC(=O)CCC(=O)c2cccs2)cc1S(=O)(=O)Nc1ccc(Cl)cc1 ?
Pf growth 48h: 11%; HCV inh: -21%; Pf growth 96h: 5%; HCMV antiviral: 68

How did COc1ccc(-c2oc(/N=C/N3CCOCC3)c(C#N)c2-c2ccc(OC)cc2)cc1 do in these assays?
Pf growth 48h: 6.6µM*; HCV inh: inconclusive; HCMV antiviral: -7

Results for Cc1ccc2sc(N3CCN(C(=O)c4ccc([N+](=O)[O-])o4)CC3)nc2c1C ?
Pf growth 48h: 0.37µM*; HCV inh: inconclusive; Pf growth 96h: 0.74µM*; HCMV antiviral: -7

What do the screens show for `O=C(CSc1nnc(C2COc3ccccc3O2)o1)NC1CCCCC1` (stereo unspecified)?
Pf growth 48h: 5%; HCV inh: -17%; Pf growth 96h: 1%; HCMV antiviral: 8

What do the screens show for `COc1cc2cc(CN(C(=O)NC3CCCCC3)C3CCCC3)c(=O)[nH]c2cc1OC`?
Pf growth 48h: 12µM*; HCV inh: 16%; Pf growth 96h: inconclusive; HCMV antiviral: -27

What do the screens show for `CC(C)(C)C(=O)Cn1c(=O)n(-c2ccc(Cl)cc2)c(=O)c2c3c(sc21)CCCC3`?
HCMV antiviral: -4

Results for Cc1ccc(C)c(NC(=O)CCc2nnc3ccc(N4CCCC4)nn23)c1 ?
Pf growth 48h: 0%; HCV inh: 1%; Pf growth 96h: inconclusive; HCMV antiviral: -19

Results for OCCC1CN(Cc2ccc(-n3cccn3)cc2)CCN1Cc1ccccc1 (stereo unspecified) ?
Pf growth 48h: -10%; HCV inh: -2%; Pf growth 96h: 8.3µM*; HCMV antiviral: -3

How did CCOC(=O)c1c(NC(=S)Nc2ccccc2)sc(C)c1C do in these assays?
Pf growth 48h: 10%; HCV inh: 2%; Pf growth 96h: -9%; HCMV antiviral: -21

Results for COc1ccc(Br)cc1-c1nc2c(c(=O)[nH]c(=O)n2Cc2ccccc2)n1C ?
Pf growth 48h: -1%; HCV inh: 14%; Pf growth 96h: 2%; HCMV antiviral: 7

What do the screens show for `CCn1c(=O)cc(OCC(=O)NCc2ccc(F)cc2Cl)c2ccccc21`?
HCMV antiviral: 6
